The record followed here is PMC7862700, “An all-to-all approach to the identification of sequence-specific readers for epigenetic DNA modifications on cytosine”.

Holding throughout (assay): DAPPL (digital affinity profiling via proximity ligation, sequencing); 10 mM Tris-HCl pH 7.5, 50 mM NaCl, 1 mM DTT, 4% glycerol, room temperature, 30 min; GST-TFs on glutathione beads, 16-mer random dsDNA library, 0.1% formaldehyde crosslink after washing; high values mean tight binding
Common to all, as to conditions: protein: recombinant; tags: N-terminal GST; dsDNA, one strand shown

The target in one test is T1, FLI1 (Homo sapiens, UniProt Q01543 1-452).
T1 sequence: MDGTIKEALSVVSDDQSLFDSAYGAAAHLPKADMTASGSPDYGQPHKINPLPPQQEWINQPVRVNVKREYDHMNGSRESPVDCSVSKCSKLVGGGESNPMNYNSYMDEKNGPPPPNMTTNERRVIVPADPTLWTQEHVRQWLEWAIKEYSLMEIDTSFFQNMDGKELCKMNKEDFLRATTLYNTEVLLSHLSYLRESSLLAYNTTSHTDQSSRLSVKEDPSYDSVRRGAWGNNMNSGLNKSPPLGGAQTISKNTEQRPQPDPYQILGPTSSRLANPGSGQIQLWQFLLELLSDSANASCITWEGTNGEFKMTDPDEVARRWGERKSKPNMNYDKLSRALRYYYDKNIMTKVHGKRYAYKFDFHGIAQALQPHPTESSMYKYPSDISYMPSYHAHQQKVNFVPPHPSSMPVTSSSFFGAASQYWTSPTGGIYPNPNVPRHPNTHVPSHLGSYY
Put shortly: (§1)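 Pools of DNA-barcoded human transcription factors, expressed in yeast as GST fusions on glutathione beads and combined with a tag-only sample, were incubated with 200 nmole of a 16-mer random double-stranded DNA library. Incubation took 30 min at room temperature in Tris/NaCl/DTT/glycerol buffer and was followed by washing, 0.1% formaldehyde crosslinking, proximity ligation (BsaI/T4 ligase, 1 h, 37 °C), PCR amplification and sequencing on an Illumina NextSeq500. Binding signal is the ratio of a hexamer's read frequency for a factor to its frequency for the tag-only sample.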

In the next test the target is T2, ELK1 (Homo sapiens, UniProt P19419 1-428).
T2 sequence: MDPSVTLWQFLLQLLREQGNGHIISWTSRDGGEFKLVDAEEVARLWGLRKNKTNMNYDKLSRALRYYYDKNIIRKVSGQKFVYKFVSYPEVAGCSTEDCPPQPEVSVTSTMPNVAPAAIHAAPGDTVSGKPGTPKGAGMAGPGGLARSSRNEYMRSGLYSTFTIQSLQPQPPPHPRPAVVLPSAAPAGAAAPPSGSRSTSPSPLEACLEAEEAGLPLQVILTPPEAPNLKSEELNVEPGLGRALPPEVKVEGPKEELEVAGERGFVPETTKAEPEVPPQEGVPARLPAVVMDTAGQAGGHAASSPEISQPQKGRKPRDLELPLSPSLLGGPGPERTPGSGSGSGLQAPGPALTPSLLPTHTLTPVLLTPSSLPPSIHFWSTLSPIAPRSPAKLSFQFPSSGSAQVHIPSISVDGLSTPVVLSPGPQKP
Put shortly:
as §1

Another test deals with T3, GABPA (Homo sapiens, UniProt Q06546 1-454).
T3 sequence: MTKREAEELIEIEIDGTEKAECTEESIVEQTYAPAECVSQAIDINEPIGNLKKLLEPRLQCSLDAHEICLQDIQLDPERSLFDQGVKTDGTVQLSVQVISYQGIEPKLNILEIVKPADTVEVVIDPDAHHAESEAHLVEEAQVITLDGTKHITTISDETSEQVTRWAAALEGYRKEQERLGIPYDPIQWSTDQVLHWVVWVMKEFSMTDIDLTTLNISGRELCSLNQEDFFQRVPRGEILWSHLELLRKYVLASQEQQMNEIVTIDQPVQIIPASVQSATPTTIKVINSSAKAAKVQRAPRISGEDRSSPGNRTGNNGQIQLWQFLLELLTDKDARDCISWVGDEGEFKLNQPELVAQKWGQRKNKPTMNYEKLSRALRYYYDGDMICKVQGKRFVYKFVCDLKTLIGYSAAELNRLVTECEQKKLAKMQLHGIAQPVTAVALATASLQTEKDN
The procedure, abridged:
as §1

The next test deals with T4, ERG (Homo sapiens, UniProt P11308 1-479).
T4 sequence: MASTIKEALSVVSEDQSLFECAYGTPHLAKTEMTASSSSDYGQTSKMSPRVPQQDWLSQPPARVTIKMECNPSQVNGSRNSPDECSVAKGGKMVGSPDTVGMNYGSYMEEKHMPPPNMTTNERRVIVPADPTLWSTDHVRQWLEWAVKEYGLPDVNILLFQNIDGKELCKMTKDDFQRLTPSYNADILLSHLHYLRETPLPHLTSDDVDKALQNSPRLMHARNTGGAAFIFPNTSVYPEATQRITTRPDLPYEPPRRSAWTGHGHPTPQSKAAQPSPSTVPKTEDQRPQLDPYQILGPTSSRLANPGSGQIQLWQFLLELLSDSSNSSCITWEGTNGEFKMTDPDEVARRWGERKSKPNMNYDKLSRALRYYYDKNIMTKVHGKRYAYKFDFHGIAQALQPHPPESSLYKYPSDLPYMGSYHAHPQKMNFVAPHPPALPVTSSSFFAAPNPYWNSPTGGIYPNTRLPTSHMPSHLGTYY
The procedure, abridged: as §1

A further test has as its target T5, EHF (Homo sapiens, UniProt Q9NZC4 1-300).
T5 sequence: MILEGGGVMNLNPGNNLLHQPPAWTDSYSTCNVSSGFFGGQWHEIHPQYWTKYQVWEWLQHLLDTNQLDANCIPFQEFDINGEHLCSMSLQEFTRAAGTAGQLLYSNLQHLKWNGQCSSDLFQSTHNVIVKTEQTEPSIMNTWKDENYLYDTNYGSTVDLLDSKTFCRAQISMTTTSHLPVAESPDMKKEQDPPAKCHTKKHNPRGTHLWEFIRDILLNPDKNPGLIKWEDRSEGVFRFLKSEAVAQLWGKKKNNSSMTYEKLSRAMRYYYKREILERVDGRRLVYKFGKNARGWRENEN
Put shortly:
as §1

For a further test, the target named is SPI1 (Homo sapiens, UniProt P17947 1-270). Put shortly: as §1
The target of a further test is SPIB (Homo sapiens, UniProt Q01892 1-262). The procedure, abridged: as §1
For the next test, the target named is T6, FEV (Homo sapiens, UniProt Q99581 1-238).
T6 sequence: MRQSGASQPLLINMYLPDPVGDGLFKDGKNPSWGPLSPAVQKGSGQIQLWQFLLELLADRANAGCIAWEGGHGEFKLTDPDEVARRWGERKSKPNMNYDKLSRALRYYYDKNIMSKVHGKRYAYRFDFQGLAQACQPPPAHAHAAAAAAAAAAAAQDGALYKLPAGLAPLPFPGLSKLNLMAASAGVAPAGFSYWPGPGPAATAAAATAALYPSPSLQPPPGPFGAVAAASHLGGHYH
The procedure, abridged:
as §1

The target of the next test is ETV5 (Homo sapiens, UniProt P41161 1-510). Put shortly:
as §1

A further test addresses T7, SPIC (Homo sapiens, UniProt Q8N5J4 1-248).
T7 sequence: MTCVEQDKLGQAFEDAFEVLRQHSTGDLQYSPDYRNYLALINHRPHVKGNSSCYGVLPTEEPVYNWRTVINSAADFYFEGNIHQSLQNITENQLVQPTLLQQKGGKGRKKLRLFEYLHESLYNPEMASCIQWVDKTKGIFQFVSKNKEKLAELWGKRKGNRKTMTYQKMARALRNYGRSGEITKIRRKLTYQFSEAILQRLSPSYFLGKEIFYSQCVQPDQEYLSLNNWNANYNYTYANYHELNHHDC
The procedure, abridged:
as §1

The next test has as its target ELF4 (Homo sapiens, UniProt Q99607 1-663). Put shortly: as §1
A further test deals with ETV1 (Homo sapiens, UniProt P50549 1-477). The procedure, abridged:
as §1

For another test, the target named is T8, ERF (Homo sapiens, UniProt P50548 1-548).
T8 sequence: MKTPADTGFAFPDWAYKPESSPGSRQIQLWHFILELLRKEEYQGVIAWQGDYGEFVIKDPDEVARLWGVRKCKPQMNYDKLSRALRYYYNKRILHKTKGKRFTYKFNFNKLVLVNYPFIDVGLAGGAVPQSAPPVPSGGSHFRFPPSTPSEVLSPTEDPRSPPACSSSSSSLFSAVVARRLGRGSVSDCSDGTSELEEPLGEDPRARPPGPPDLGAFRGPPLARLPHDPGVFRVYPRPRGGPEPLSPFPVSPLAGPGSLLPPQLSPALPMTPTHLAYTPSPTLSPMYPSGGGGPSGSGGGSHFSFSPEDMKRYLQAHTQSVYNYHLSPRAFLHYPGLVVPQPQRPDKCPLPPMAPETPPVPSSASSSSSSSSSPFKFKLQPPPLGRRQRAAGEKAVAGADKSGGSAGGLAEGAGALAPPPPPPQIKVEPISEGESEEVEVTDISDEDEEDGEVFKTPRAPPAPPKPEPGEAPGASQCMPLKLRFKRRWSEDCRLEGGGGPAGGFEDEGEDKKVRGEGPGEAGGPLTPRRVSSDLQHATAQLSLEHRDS
Put shortly:
as §1

The target of another test is T9, ETV3L (Homo sapiens, UniProt Q6ZN32 1-361).
T9 sequence: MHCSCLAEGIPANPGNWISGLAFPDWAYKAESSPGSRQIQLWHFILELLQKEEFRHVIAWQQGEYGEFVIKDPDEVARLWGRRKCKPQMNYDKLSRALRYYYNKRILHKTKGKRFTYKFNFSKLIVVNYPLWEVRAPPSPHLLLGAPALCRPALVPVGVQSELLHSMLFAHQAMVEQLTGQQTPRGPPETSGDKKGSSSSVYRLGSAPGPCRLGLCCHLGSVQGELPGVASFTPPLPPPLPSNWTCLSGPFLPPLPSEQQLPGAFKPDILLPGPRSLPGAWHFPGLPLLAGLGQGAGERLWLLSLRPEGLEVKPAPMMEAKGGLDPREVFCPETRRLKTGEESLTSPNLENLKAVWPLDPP
Put shortly:
as §1

A further test addresses T10, ETS2 (Homo sapiens, UniProt P15036 1-469).
T10 sequence: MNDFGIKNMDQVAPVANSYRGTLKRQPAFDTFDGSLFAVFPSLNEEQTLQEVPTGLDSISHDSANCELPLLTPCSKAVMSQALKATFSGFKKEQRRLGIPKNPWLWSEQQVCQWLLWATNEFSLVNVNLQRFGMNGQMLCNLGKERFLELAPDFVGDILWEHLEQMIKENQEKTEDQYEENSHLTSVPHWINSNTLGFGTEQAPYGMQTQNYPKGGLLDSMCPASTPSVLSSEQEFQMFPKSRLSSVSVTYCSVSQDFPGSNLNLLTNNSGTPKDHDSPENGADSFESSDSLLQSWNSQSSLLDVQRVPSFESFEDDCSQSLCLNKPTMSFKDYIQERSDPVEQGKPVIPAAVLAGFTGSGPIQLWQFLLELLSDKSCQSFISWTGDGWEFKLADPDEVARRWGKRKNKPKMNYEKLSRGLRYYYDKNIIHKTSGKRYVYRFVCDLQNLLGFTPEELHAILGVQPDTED
The procedure, abridged: as §1

Another test has as its target T11, SPDEF (Homo sapiens, UniProt O95238 1-335).
T11 sequence: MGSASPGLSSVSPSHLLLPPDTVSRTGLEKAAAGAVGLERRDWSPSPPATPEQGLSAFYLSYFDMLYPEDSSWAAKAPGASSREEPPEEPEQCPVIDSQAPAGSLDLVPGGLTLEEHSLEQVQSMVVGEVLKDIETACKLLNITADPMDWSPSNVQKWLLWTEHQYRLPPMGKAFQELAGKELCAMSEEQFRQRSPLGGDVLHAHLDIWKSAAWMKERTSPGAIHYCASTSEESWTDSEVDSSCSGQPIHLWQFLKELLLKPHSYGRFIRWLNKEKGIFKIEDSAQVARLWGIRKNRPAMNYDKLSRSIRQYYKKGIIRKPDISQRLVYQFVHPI
The procedure, abridged: as §1

A further test has as its target T12, ELF5 (Homo sapiens, UniProt Q9UKW6-2 1-255).
T12 sequence: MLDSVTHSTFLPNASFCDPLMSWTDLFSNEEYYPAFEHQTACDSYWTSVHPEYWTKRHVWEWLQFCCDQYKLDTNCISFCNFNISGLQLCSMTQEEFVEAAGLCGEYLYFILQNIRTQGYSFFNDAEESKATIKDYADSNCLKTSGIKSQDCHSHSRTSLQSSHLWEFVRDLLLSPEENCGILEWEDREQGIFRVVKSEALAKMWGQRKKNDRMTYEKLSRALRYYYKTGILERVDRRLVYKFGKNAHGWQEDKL
The procedure, abridged: as §1

The next test addresses T13, ETV3 (Homo sapiens, UniProt P41162-2 1-143).
T13 sequence: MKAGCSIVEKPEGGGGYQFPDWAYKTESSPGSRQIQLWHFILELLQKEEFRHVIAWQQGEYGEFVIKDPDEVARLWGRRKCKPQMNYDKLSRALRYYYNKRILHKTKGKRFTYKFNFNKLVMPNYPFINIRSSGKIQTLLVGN
Put shortly:
as §1

Chain of ETV1 (P50549 whole entry): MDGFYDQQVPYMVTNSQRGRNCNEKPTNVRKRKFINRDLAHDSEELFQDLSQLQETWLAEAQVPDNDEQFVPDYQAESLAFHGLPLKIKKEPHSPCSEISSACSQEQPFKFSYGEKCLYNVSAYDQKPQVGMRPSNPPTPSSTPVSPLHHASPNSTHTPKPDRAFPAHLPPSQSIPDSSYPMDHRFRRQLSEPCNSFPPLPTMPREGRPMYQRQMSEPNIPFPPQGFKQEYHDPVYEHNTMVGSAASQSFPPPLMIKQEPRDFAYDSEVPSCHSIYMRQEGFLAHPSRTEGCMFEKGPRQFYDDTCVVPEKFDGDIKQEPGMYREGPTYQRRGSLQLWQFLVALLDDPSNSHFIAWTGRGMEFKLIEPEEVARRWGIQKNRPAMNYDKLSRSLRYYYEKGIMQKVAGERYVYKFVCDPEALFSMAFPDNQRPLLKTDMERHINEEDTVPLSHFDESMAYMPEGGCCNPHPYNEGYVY
Chain of ELF4 (Q99607 whole entry): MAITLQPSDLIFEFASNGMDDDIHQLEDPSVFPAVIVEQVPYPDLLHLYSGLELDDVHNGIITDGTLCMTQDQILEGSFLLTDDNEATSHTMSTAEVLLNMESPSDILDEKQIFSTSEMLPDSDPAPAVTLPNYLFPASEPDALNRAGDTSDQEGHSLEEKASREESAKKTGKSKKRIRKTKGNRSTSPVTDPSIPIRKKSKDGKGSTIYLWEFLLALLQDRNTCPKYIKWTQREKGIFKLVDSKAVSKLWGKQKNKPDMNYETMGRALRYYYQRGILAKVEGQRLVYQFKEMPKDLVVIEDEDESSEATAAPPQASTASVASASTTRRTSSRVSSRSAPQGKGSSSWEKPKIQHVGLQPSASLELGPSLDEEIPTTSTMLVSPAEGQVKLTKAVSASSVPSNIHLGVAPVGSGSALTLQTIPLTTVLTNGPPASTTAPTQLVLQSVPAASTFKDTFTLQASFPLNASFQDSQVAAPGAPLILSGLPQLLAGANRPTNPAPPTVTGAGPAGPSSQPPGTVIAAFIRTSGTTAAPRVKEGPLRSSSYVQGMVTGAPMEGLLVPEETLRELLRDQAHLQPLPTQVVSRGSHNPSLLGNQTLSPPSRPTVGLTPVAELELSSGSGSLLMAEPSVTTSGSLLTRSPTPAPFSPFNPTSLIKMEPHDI
Chain of SPIB (Q01892 whole entry): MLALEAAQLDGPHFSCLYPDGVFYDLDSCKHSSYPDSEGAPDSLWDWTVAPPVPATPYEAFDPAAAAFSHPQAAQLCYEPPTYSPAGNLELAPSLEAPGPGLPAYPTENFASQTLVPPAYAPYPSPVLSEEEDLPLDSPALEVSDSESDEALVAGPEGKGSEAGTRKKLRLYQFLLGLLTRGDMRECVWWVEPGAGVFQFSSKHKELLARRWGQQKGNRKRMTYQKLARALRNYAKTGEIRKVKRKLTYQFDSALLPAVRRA
Chain of ETV5 (P41161 whole entry): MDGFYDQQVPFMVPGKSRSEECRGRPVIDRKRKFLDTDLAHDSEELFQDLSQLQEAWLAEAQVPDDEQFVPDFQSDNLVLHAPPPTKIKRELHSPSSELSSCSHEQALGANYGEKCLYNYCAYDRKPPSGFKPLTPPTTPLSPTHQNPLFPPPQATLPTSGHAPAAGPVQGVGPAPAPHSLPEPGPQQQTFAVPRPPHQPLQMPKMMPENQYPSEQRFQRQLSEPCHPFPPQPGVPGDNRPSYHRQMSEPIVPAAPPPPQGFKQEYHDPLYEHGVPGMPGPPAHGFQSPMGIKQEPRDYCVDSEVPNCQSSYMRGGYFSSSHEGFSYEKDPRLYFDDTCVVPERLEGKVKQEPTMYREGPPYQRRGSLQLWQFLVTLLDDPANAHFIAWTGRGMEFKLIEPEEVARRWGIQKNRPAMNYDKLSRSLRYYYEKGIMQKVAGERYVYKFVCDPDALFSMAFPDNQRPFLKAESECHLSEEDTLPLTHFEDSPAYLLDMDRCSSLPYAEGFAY

Consider TGGTGC, for which the binding signal is 1.12 fold enrichment (6-mer frequency, TF over GST control) with FLI1; 1.14 fold enrichment (6-mer frequency, TF over GST control) with ELK1; 1.1 fold enrichment (6-mer frequency, TF over GST control) with GABPA; 1.16 fold enrichment (6-mer frequency, TF over GST control) in the test with ERG; 1.15 fold enrichment (6-mer frequency, TF over GST control) with EHF; 1.12 fold enrichment (6-mer frequency, TF over GST control) with SPI1. For the same sequence, the binding signal in the test with SPIB is 1.06 fold enrichment (6-mer frequency, TF over GST control); with FEV, 1 fold enrichment (6-mer frequency, TF over GST control); with ETV5 it was 1.1 fold enrichment (6-mer frequency, TF over GST control); with SPIC it was 1.14 fold enrichment (6-mer frequency, TF over GST control); with ELF4, 1.07 fold enrichment (6-mer frequency, TF over GST control); with ETV1 it was 1.06 fold enrichment (6-mer frequency, TF over GST control). Moreover, the binding signal is 1.11 fold enrichment (6-mer frequency, TF over GST control) in the test with ERF; 1.05 fold enrichment (6-mer frequency, TF over GST control) in the test with ETV3L; 1.01 fold enrichment (6-mer frequency, TF over GST control) in the test with ETS2; 1.19 fold enrichment (6-mer frequency, TF over GST control) with SPDEF; 1.02 fold enrichment (6-mer frequency, TF over GST control) with ELF5; 1.17 fold enrichment (6-mer frequency, TF over GST control) with ETV3.
